# Assay results reported in PubChem BioAssay (Tox21).
# Active and inactive are the calls of the source. Where a call stands in place of a potency, no number is given. Calls come from the whole dose curve.
# Molecular target: Acetylcholinesterase (Homo sapiens) (UniProt P22303)
# Assay: Acetylcholinesterase (AChE) small molecule antagonists: enzyme-based qHTS assay with human liver microsomes (AID 1347399); note: nearly all actives have a fitted effect of over 60% in size
# Settings: Potency: qHTS inhibition; outcome: qHTS inhibition; series mostly up to 115 µM
# Procedure, shortened: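 Recombinant human AChE (50 mU/mL in the enzyme mix) and human liver microsomes (0.25 mg/mL final) were preincubated with compound and NADPH (0.25 mg/mL final) for 30 min at 37 C. Acetylthiocholine/DTNB was then added; thiocholine was read colorimetrically after 10 min at room temperature.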
# Acetylcholinesterase (Homo sapiens), sequence (P22303 whole entry, looked up): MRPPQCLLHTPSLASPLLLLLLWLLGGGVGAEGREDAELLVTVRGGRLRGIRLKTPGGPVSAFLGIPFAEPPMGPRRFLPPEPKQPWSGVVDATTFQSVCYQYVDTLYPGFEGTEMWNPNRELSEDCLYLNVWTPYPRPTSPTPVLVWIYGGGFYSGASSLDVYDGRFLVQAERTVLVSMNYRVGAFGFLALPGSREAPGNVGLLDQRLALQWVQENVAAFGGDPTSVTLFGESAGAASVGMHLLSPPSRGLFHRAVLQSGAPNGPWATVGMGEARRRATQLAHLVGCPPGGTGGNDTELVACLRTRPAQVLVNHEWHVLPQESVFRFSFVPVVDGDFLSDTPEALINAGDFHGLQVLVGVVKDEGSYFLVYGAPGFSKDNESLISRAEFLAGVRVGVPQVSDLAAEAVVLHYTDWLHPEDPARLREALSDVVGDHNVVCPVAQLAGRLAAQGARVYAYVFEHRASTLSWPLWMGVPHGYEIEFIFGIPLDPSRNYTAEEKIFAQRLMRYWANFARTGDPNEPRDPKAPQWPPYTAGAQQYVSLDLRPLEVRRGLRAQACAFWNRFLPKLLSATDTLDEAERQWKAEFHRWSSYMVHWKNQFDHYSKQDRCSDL
row,SMILES,Potency
1,C[C@H]1COc2c(C3(N)CC3)c(F)cc3c(=O)c(C(=O)O)cn1c23,inactive
2,CC(C)(Oc1ccc(C2CC2(Cl)Cl)cc1)C(=O)O (stereo not drawn),inactive
3,Cc1ccc(Cl)c(N)c1Cl,inactive
4,C1CN(CCOCCN2CCOCC2)CCO1,inactive
5,O=C1NC(c2ccccc2)(c2ccccc2)C(=O)N1COP(=O)(O)O,inactive
6,OC/C(Br)=C(\Br)CO,inactive
7,CC(C)CCOC(=O)c1ccccc1,inactive
8,COc1cc(C)cc(O)c1,inactive
9,CC/C=C\C/C=C\C/C=C\CCCCCCCC(=O)O,inactive
10,C=C1C2CCC(C2)C1(C)C (stereo not drawn),inactive
11,c1ccc2c(c1)[nH]c1ccccc12,inactive
12,CC(C)C[C@H](NC(=O)[C@H](CCc1ccccc1)NC(=O)CN1CCOCC1)C(=O)N[C@@H](Cc1ccccc1)C(=O)N[C@@H](CC(C)C)C(=O)[C@@]1(C)CO1,inactive
13,COc1ccc(-n2nc(CCC(=O)N(C)O)cc2-c2ccc(Cl)cc2)cc1,inactive
14,Clc1cccc(Cl)n1,inactive
15,Cc1ccc(S(=O)(=O)N=C=O)cc1,inactive
16,CCCSSCCC,inactive
17,CC[C@@H]([C@H](C)O)n1ncn(-c2ccc(N3CCN(c4ccc(OC[C@@H]5CO[C@@](Cn6cncn6)(c6ccc(F)cc6F)C5)cc4)CC3)cc2)c1=O,inactive
18,CC(=O)c1sc(C)nc1C,inactive
19,CCN(CCO)c1cccc(C)c1,inactive
20,CCCC(=O)OC,inactive
21,CCN(CC)C(=O)c1ccc(O)c(OC)c1,inactive
22,CCC(C)(CCCC(C)C)OC(C)=O (stereo not drawn),inactive
23,Nc1nc2ccc(OC(F)(F)F)cc2s1,inactive
